Records with an inconclusive call do not appear. Calls of active or inactive are those of the source. Unless noted, calls follow the shape of the dose curve; as a rule, active = well fitted curve in the direction sought with a large enough effect in the repeat runs; inconclusive = weak or mixed curves; inactive = no such curve, though single readings can be large; an effect the other way counts as inactive or inconclusive.
How the values were obtained:
[1] = qHTS assay to identify small molecule agonists of the sonic hedgehog signaling (Shh) pathway (AID 1259368; calls by dose curve;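 also: NIH/3T3-derived 3T3Gli1-Luc cells carrying a stable Gli1-driven firefly luciferase reporter; series mostly up to about 92 µM; nearly all actives have a fitted effect of over 15% in size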)
How it was run: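 Stable NIH/3T3 Gli1-Luc reporter clone; 24 hr cpd exposure after a 4 hr settling period; luminescence endpoint.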

[2] = biological target: Estrogen receptor beta (Homo sapiens) (UniProt Q92731); assay: qHTS assay to identify small molecule agonists of the estrogen receptor beta (ER-beta) signaling pathway (AID 1259377; active = well fitted activation curve with a large enough effect in the signal ratio in the repeat runs, not every such curve was filed as active; the % refers to the signal ratio)
How it was run: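 Agonist mode cell assay in GripTite HEK293T cells expressing an ER-beta fusion that drives beta-lactamase from an Upstream Activator Sequence; 16 hr compound exposure at 37C, then 2 h LiveBLAzer B/G FRET substrate at room temperature, fluorescence read-out.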

[3] = biological target: Estrogen receptor beta (Homo sapiens) (UniProt Q92731); assay: qHTS assay to identify small molecule antagonists of the estrogen receptor beta (ER-beta) signaling pathway (AID 1259378; active = well fitted inhibition curve with a large enough effect in the signal ratio in the repeat runs, not every such curve was filed as active; the % refers to the signal ratio)
How it was run: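 ER-beta-UAS-bla HEK293T cells in 2% charcoal-stripped FBS medium treated with compound plus 1nM final 17-beta-estradiol for 16 hr at 37C. Beta-lactamase reporter read by FRET substrate fluorescence after 2 hours at room temperature.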

[4] = qHTS assay to identify small molecule agonists of the androgen receptor (AR) signaling pathway in the presence of an antagonist - cell viability counter screen (AID 1259379);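 also: MDA-kb2 human breast cancer cells carrying an MMTV luciferase reporter; series mostly up to about 92 µM; nearly all actives have a fitted effect of over 25% in size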
How it was run: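 Counter screen for cell viability run in parallel with the AR agonist-mode luciferase assay. MDA-kb2 cells were co-treated with nilutamide (3.0uM final) and compounds, then incubated 16 hr at 37C, and CellTiter-Fluor fluorescence was measured.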

[5] = qHTS assay to identify small molecule agonists of the estrogen receptor beta (ER-beta) signaling pathway - cell viability counter screen (AID 1259380); also: nearly all actives have a fitted effect of over 30% in size
How it was run: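 In this qHTS counter screen, HEK293T cells carrying an ER-beta/UAS beta-lactamase reporter, grown in 2% charcoal-stripped FBS, received compound for 16 hr; ATP-based CellTiter-Glo luminescence was then read after 30 min at room temperature.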

[6] = qHTS assay to identify small molecule antagonists of the estrogen receptor beta (ER-beta) signaling pathway - cell viability counter screen (AID 1259382); also: series mostly up to about 92 µM; nearly all actives have a fitted effect of over 55% in size
How it was run: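 HEK293T ER-beta-UAS-bla, 2% charcoal-stripped FBS; compounds + 1nM E2 16 hr 37C; CellTiter-Glo luminescence, 30 min RT.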

[7] = biological target: Estrogen receptor (Homo sapiens) (UniProt P03372); assay: qHTS assay to identify small molecule agonists of the estrogen receptor alpha (ER-alpha) signaling pathway in the presence of an antagonist (AID 1259383; calls by dose curve; also: top concentration of the series differs between compounds; nearly all actives have a fitted effect of over 15% in size)
How it was run: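 ER-alpha agonism measured under antagonist challenge: 10.0nM ICI-182,780 (final) plus compound, 15 concentrations, 22hr, VM7Luc4E2 ERE-luciferase cells. Read by luminescence.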

[8] = qHTS assay to identify small molecule agonists or antagonists of the thyroid stimulating hormone receptor (TSHR) signaling pathway - wild type cell line counter screen (AID 1259384; calls by dose curve)
How it was run: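 Wild-type Hek293 cells, 800/well, 18 h at 37C, then compound with Ro20-1724 for 30 min RT. cAMP by HTRF (cAMP-d2/anti-cAMP cryptate), 1 h RT, fluorescence read. 15 concentrations, triplicates.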

[9] = biological target: Thyrotropin receptor (Homo sapiens) (UniProt P16473); assay: qHTS assay to identify small molecule antagonists of the thyroid stimulating hormone receptor (TSHR) signaling pathway (AID 1259385; calls by dose curve; also: nearly all actives have a fitted effect of over 20% in size)
How it was run: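 TSHR-HEK293 cells (800/well) plated 18 h, then compounds with Ro20-1724 and TSH at 1.5 ng/mL final, 30 min at room temperature. cAMP quantified by HTRF (cAMP-d2/anti-cAMP-cryptate, 1 h); 15 concentrations in triplicate.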

[10] = qHTS assay to identify small molecule agonists of the estrogen receptor alpha (ER-alpha) signaling pathway in the presence of an antagonist - cell viability counter screen (AID 1259386);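 also: series mostly up to about 92 µM; cells exposed to compounds for 22 h at 37 °C before the viability read; nearly all actives have a fitted effect of over 30% in size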
How it was run: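 Steps: 5-day stripped-FBS culture; seed and incubate 24hr; add ICI-182,780 (10.0nM final); pin 15-point compound titration; incubate 22hr at 37C; add CellTiter-Fluor at 21hr; read fluorescence.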

[11] = biological target: Progesterone receptor (Homo sapiens) (UniProt P06401); assay: qHTS assay to identify small molecule agonists of the progesterone receptor (PR) signaling pathway (AID 1346784; calls by dose curve; also: nearly all actives have a fitted effect of over 30% in size)
How it was run: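 Cells (PR-UAS-bla HEK 293T, GripTite) were plated in assay medium containing 2% charcoal-stripped FBS and incubated 6 hr. Test compounds in DMSO were added for 16 hr at 37C. FRET substrate was then loaded for 2 hr at room temperature before fluorescence reading.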

[12] = biological target: Progesterone receptor (Homo sapiens) (UniProt P06401); assay: qHTS assay to identify small molecule antagonists of the progesterone receptor (PR) signaling pathway (AID 1346795; active = well fitted inhibition curve with a large enough effect in the signal ratio in the repeat runs, not every such curve was filed as active; the % refers to the signal ratio)
How it was run: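 Antagonist mode: compounds tested against 1 nM (final) promegestone stimulation in HEK293T cells expressing PR-UAS-bla reporter, 16 hr at 37C, 5% CO2; beta-lactamase activity detected via B/G FRET substrate after 2 hr at room temperature.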

[13] = qHTS assay to identify small molecule antagonists of the progesterone receptor (PR) signaling pathway - cell viability counter screen (AID 1346798); also: series mostly up to about 92 µM; nearly all actives have a fitted effect of over 50% in size
How it was run: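 Counter screen for cytotoxicity: viability of PR-UAS-bla HEK293T cells was measured with CellTiter-Glo luminescence following 16 hr compound exposure in the presence of R5020.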

[14] = qHTS assay to identify small molecule agonists of the progesterone receptor (PR) signaling pathway - cell viability counter screen (AID 1346799; calls by dose curve; also: nearly all actives have a fitted effect of over 45% in size)
How it was run: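 Cells (PR-UAS-bla HEK293T) are plated at 3,000/well in 2% charcoal-stripped FBS medium, rested 6 hr, dosed and incubated 16 hr at 37C. CellTiter-Glo is then added and luminescence measured after 30 min at room temperature.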

[15] = qHTS assay to identify small molecule antagonists of the TGF-beta/Smad signaling pathway - cell viability counter screen (AID 1346824); also: nearly all actives have a fitted effect of over 50% in size
How it was run: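 SBE-bla HEK 293T cells, incubated overnight, then compound plus 0.25 ng/mL TGF-beta1 (stock added) for 5 hr at 37 C. Viability was read in the same wells by CellTiter-Glo luminescence after 30 min at room temperature.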

[16] = qHTS assay to identify small molecule agonists of the TGF-beta/Smad signaling pathway (AID 1346859; active = well fitted activation curve with a large enough effect in the signal ratio in the repeat runs, not every such curve was filed as active; the % refers to the signal ratio; also: series mostly up to about 77 µM)
How it was run: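 Reporter line: HEK 293T with stably integrated SBE-controlled beta-lactamase. Compound exposure lasts 5 hr at 37 C and 5% CO2; substrate loading follows for 2 hr at room temperature, with emission read at 460 and 530 nm.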

[17] = biological target: Androgen receptor (Homo sapiens) (UniProt P10275); assay: qHTS assay to identify small molecule agonists of the androgen receptor (AR) signaling pathway in the presence of an antagonist (AID 1259381; calls by dose curve; also: nearly all actives have a fitted effect of over 15% in size)
How it was run: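 AR antagonist background: nilutamide 3.0uM final. Cell line: MDA-kb2, MMTV-driven luciferase, responsive to both AR and GR. Exposure 16hr, 37C, no CO2; ONE-Glo luminescence.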

[18] = qHTS assay to identify small molecule agonists of the TGF-beta/Smad signaling pathway - cell viability counter screen (AID 1346829); also: top concentration of the series differs between compounds; nearly all actives have a fitted effect of over 45% in size
How it was run: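 Tox21 qHTS format: SBE-bla HEK 293T cells treated with DMSO-dissolved compounds for 5 hr; CellTiter-Glo luminescence after 30 min at room temperature.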

[19] = biological target: Thyrotropin-releasing hormone receptor (Homo sapiens) (UniProt P34981); assay: qHTS assay to identify small molecule antagonists of the thyrotropin-releasing hormone receptor (TRHR) signaling pathway (AID 1346877; active = well fitted inhibition curve with a large enough effect in the repeat runs, not every such curve was filed as active; also: series mostly up to about 51 µM)
How it was run: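 Human TRHR in HEK293 cells; inhibition of the intracellular calcium rise triggered by 1 nM TRH was followed by fluorescence over 3 min. Compounds were run at 15 concentrations, three replicates each.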

[20] = qHTS assay to identify small molecule antagonists of the sonic hedgehog signaling (Shh) pathway (AID 1259369; calls by dose curve; also: nearly all actives have a fitted effect of over 45% in size)
How it was run: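 Gli1 transcriptional reporter (firefly Luc) in NIH/3T3 background, conditioned-medium activated. 24hr exposure, luminescence endpoint.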

Measured: Potency

Chain of Thyrotropin-releasing hormone receptor (Homo sapiens) (P34981 whole entry, looked up): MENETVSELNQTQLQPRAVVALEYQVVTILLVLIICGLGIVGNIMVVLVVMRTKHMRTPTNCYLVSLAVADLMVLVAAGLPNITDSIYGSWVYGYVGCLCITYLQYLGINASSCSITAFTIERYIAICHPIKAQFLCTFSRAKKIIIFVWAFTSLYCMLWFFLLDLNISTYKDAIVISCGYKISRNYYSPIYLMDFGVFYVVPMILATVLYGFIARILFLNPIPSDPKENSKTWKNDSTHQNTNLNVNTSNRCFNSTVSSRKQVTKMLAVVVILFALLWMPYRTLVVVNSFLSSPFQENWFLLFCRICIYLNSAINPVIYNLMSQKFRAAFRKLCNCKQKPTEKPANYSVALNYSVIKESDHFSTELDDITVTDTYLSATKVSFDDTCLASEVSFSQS
Chain of Androgen receptor (Homo sapiens) (P10275 whole entry, looked up): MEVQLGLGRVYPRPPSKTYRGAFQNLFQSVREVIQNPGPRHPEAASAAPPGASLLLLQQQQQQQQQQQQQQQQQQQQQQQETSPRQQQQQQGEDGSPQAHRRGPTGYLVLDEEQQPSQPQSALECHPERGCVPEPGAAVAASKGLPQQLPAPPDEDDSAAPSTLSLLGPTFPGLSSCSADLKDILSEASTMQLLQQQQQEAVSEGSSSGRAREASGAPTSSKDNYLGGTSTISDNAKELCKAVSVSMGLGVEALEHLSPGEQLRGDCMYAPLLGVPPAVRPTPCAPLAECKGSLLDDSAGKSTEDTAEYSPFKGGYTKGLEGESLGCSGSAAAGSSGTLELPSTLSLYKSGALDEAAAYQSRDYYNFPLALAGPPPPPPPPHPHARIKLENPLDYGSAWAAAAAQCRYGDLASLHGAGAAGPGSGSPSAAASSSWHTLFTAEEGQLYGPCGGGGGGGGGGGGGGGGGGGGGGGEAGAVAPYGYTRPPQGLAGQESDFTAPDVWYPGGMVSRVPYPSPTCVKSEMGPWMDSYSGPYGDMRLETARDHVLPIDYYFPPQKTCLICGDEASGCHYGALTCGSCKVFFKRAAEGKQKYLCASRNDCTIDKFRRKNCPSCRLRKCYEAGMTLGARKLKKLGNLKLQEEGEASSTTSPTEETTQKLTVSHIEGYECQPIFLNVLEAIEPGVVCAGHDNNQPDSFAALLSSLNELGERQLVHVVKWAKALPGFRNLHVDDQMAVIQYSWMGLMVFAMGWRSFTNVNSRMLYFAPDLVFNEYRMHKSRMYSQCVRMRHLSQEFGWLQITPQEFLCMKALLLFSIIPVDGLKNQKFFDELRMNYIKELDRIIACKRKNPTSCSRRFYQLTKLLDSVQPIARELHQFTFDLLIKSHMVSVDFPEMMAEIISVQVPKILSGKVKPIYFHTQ
Chain of Progesterone receptor (Homo sapiens) (P06401 whole entry, looked up): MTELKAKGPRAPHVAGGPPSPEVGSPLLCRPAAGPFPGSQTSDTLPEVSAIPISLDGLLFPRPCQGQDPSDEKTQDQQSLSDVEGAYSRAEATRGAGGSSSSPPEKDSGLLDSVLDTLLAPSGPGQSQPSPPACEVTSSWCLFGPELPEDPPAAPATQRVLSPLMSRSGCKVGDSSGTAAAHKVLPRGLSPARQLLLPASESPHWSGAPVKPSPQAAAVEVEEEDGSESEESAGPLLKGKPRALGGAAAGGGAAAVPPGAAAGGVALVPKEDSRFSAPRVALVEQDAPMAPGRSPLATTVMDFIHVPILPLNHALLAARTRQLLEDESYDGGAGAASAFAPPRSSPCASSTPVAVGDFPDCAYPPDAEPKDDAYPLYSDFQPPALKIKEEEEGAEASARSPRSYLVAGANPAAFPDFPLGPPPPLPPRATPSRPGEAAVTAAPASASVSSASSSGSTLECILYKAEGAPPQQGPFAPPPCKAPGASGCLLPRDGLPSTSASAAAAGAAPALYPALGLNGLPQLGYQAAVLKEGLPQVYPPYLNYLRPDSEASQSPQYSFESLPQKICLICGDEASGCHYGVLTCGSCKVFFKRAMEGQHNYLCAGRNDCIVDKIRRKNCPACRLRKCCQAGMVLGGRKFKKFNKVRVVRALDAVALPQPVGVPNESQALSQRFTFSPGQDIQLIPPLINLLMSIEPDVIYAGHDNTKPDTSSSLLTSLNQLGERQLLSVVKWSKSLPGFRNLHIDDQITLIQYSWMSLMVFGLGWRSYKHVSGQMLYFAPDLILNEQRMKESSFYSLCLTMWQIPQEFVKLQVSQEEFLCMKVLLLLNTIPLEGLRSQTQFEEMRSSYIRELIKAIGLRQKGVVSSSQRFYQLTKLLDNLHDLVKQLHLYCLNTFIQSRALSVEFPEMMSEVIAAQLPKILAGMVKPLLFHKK
Chain of Thyrotropin receptor (Homo sapiens) (P16473 whole entry, looked up): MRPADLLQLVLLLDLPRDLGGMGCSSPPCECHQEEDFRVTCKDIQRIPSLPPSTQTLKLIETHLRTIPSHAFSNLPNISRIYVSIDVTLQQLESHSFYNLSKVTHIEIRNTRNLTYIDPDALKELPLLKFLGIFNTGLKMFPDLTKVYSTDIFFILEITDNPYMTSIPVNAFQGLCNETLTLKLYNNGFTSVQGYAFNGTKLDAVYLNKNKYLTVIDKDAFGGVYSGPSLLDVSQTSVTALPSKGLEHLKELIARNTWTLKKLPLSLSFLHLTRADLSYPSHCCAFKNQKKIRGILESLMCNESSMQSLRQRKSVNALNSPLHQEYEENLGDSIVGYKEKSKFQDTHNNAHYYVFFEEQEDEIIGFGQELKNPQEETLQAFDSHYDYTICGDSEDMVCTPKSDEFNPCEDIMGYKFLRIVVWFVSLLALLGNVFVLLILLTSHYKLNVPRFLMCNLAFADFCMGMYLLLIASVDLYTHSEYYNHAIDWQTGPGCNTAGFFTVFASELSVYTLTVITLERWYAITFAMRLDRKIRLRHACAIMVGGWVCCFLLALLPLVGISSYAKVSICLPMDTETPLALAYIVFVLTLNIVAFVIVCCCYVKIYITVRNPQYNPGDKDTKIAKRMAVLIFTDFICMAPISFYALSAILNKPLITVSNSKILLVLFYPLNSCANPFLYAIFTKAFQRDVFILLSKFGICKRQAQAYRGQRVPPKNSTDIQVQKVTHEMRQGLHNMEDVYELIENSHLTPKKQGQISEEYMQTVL
Chain of Estrogen receptor (Homo sapiens) (P03372 whole entry, looked up): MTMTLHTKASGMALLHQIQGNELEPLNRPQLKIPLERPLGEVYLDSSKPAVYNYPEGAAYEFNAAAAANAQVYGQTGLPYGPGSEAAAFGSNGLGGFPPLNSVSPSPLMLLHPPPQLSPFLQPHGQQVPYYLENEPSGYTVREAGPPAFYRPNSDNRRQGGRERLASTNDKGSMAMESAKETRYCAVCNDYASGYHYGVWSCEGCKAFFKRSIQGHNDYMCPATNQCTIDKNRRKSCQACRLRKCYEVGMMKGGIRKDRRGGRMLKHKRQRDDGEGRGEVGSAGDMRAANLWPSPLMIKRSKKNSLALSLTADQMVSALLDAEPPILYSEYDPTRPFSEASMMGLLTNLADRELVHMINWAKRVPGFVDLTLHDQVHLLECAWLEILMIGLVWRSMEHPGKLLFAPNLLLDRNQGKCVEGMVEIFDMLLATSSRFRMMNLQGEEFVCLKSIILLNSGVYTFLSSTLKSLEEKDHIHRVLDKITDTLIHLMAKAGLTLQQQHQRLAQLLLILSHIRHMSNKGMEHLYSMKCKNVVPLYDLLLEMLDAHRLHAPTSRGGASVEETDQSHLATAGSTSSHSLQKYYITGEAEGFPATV
Chain of Estrogen receptor beta (Homo sapiens) (Q92731 whole entry, looked up, the tested form may be a part): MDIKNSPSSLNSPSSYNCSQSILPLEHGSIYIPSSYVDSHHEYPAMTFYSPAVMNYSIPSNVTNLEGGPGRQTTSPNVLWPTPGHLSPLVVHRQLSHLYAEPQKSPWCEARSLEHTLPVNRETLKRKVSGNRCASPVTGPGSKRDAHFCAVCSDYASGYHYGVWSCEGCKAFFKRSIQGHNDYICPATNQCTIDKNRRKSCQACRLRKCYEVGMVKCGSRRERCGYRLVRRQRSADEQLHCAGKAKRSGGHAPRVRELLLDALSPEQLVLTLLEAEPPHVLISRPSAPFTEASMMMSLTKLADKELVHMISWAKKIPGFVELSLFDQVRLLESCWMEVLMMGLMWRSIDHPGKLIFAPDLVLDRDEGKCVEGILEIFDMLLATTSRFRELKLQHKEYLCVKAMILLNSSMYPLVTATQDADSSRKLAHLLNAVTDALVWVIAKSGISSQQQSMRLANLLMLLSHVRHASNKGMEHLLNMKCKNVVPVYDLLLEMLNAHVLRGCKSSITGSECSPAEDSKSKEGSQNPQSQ

CCCCc1ccc(N)cc1
inactive: [1] | [2] | [3] | [4] | [5] | [6] | [7] | [8] | [9] | [10] | [11] | [12] | [13] | [14] | [15] | [16]

C#CC(O)C(CC)CCCC (stereo not given)
inactive: [1] | [2] | [3] | [5] | [17] | [6] | [9] | [10] | [11] | [12] | [13] | [14] | [15] | [18] | [16] | [19]

CC(CCO)CCCC(C)(C)O (stereo not given)
inactive: [1] | [2] | [3] | [4] | [5] | [6] | [10] | [11] | [12] | [13] | [14] | [15] | [18] | [16] | [19]

CN(C)CCn1nnnc1SCC1=C(C(=O)O)N2C(=O)[C@@H](NC(=O)Cc3csc(N)n3)[C@H]2SC1
inactive: [1] | [4] | [5] | [17] | [6] | [9] | [10] | [11] | [12] | [13] | [14] | [15] | [16] | [19]

COC(=O)C1=C(C)NC(C)=C(C(=O)OCC(C)=O)C1c1ccccc1[N+](=O)[O-] (stereo not given)
inactive: [1] | [4] | [5] | [6] | [7] | [8] | [9] | [10] | [11] | [12] | [13] | [18] | [16] | [19]

Nc1ncnc2c1ncn2Cc1c(F)cccc1Cl
inactive: [1] | [4] | [5] | [7] | [8] | [9] | [10] | [11] | [12] | [13] | [14] | [15] | [18] | [16] | [19]

c1ccc(SCCSc2ccccc2)cc1
inactive: [20] | [2] | [3] | [4] | [5] | [17] | [8] | [10] | [11] | [13] | [14] | [15] | [18] | [16] | [19]

CCCCCCCCC=O
inactive: [1] | [2] | [3] | [4] | [5] | [6] | [8] | [9] | [10] | [12] | [13] | [18]

CC(C)(O)C(=O)c1ccc(OCCO)cc1
inactive: [1] | [2] | [3] | [4] | [5] | [6] | [7] | [10] | [11] | [12] | [13] | [14] | [15] | [18] | [16] | [19]

CCOC(=O)Nc1ccc2c(c1)N(C(=O)CCN1CCOCC1)c1ccccc1S2
inactive: [1] | [2] | [3] | [4] | [5] | [17] | [6] | [7] | [8] | [9] | [10] | [11] | [13] | [18] | [16]

CCOC(=O)[C@H](CCc1ccccc1)N[C@@H](C)C(=O)N1CCC[C@H]1C(=O)O
inactive: [1] | [20] | [6] | [8] | [9] | [10] | [13] | [14] | [15] | [18] | [16] | [19]

CCCCCCCCCCCCI
inactive: [1] | [6] | [9] | [10] | [11] | [12] | [13] | [14] | [15] | [18] | [16] | [19]

C=C(C)[C@H]1CC=C(C)CC1
inactive: [1] | [4] | [5] | [6] | [7] | [10] | [11] | [12] | [13] | [14] | [15] | [18] | [16]

C=C(C)[C@@H]1CCC2=CC(=O)C[C@@H](C)[C@]2(C)C1
inactive: [1] | [3] | [4] | [5] | [6] | [7] | [9] | [10] | [11] | [14] | [18] | [16]

CCn1c(=O)c2c(nc(/C=C/c3ccc(OC)c(OC)c3)n2C)n(CC)c1=O
inactive: [1] | [4] | [8] | [10] | [12] | [18] | [16] | [19]
